According to PubChem BioAssay AID2110 (National Center for Advancing Translational Sciences (NCATS), 2009):
Results filed as inconclusive are left out. Calls of active or inactive are those of the source. Calls follow the shape of the dose curve; as a rule, active = well fitted curve in either direction with a large enough effect; inconclusive = small, poorly fitted or top-dose-only effect; inactive = no such curve, though single readings can be large or run the other way.

target: Lysosomal alpha-glucosidase (Homo sapiens) (UniProt P10253); assay: Confirmation of Inhibitors and Activators of Purified Human alpha-Glucosidase Using an Alternate Red Fluorescent Susbtrate; conditions: purified enzyme, red fluorogenic substrate; series mostly up to 63.4 µM
Method in brief: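 Concentration series tested against 4 nM purified human enzyme, pH 5.0 citrate buffer with Tween-20; 400 uM resorufin glycoside substrate, 20 min room temperature, NaOH/glycine stop. Fluorescence normalized to no-enzyme and full-activity controls; Hill-equation AC50.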

| SMILES | Potency |
| --- | --- |
| CCCN1CNc2c(c(=O)[nH]c(=S)n2CCc2ccc(C)cc2C)C1 | 2.82 µM (active) |
| Cc1ccc(N2CCN(S(=O)(=O)c3ccc4c(c3)CC(=O)N4)CC2)cc1 | inactive |
| CCCN1CNc2c(c(=O)[nH]c(=S)n2CCc2cc(Cl)ccc2Cl)C1 | 0.794 µM (active) |
| CC(=O)c1ccc(N2CCN(S(=O)(=O)c3ccc4c(c3)CCCN4C(C)=O)CC2)cc1 | inactive |
| CC(=O)c1ccc(N2CCN(S(=O)(=O)c3ccc4c(c3)CC(C)N4C(C)=O)CC2)cc1 (stereo not given) | inactive |
| Nc1nc(N)c2nc(-c3ccccc3)c(N)nc2n1 | inactive |
| CCCN1CNc2c(c(=O)[nH]c(=S)n2CCc2ccc(OC)cc2)C1 | 6.31 µM (active) |
| Cc1ccc(S(=O)(=O)N2CCN(C(=O)N(c3ccccc3)c3ccccc3)CC2)cc1 | inactive |
| O=C1Cc2cc(S(=O)(=O)N3CCN(c4ccc(CO)cc4)CC3)ccc2N1 | 13 µM [inhibitor] (active) |
| CCCN1CNc2c(c(=O)[nH]c(=S)n2CCc2cccc(Cl)c2)C1 | 11.2 µM (active) |
| COc1ccc(CCn2c3c(c(=O)[nH]c2=S)CN(c2ccccc2)CN3)cc1OC | 7.94 µM (active) |
| CC(=O)c1ccc(N2CCN(S(=O)(=O)c3ccc4c(c3)n(C)c(=O)n4C)CC2)cc1 | inactive |
| CC(=O)c1ccc(N2CCN(S(=O)(=O)c3ccc4c(c3)CCCC(=O)N4)CC2)cc1 | inactive |
| COc1ccc(CCn2c3c(c(=O)[nH]c2=S)CN(Cc2ccccc2)CN3)cc1OC | 1.78 µM (active) |
| CC(=O)Nc1ccc(S(=O)(=O)N2CCN(c3ccc(C(C)=O)cc3)CC2)cc1 | inactive |
| CCCN1CNc2c(c(=O)[nH]c(=S)n2CCc2ccc(Cl)cc2)C1 | 11.2 µM (active) |
| CC(=O)c1ccc(N2CCN(S(=O)(=O)c3ccc4c(c3)C(=O)OC4)CC2)cc1 | inactive |
| COc1ccc(CCn2c3c(c(=O)[nH]c2=S)CN(C(C)C)CN3)cc1OC | 11.2 µM (active) |
| CCCN1CNc2c(c(=O)[nH]c(=S)n2CCc2c(C)cccc2C)C1 | 3.16 µM (active) |
| CCCN1CNc2c(c(=O)[nH]c(=S)n2CCc2ccc(C)c(C)c2)C1 | 1.12 µM (active) |
| CC(=O)c1ccc(N2CCN(S(=O)(=O)c3ccc4c(c3)OCC(=O)N4)CC2)cc1 | inactive |
| CCCN1CNc2c(c(=O)[nH]c(=S)n2CCc2cc(OC)ccc2OC)C1 | 6.31 µM (active) |
| O=c1[nH]cc(CCc2ccccc2)c2ncncc12 | inactive |
| COc1ccc(CCn2c3c(c(=O)[nH]c2=S)CN(C)CN3)cc1OC | 7.94 µM (active) |
| O=C1Cc2cc(S(=O)(=O)N3CCN(c4ccc([N+](=O)[O-])cc4)CC3)ccc2N1 | 3.26 µM [inhibitor] (active) |
